According to PubChem BioAssay (NCI):
About 79,000 compounds went through this panel and 15% of them were active in at least one assay; those are over-represented in the sample as a whole. Values without a mark were called inactive. Activity calls are given as the source filed them. Cut-off read from the data, not from the text of the source: active = growth inhibition above about 70%; inactive = the rest.

Columns and labels:
[1] = NCI Yeast Anticancer Drug Screen. Data for the rad50 strain (AID 155);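 note: 0% = growth of vehicle-only cultures of the same strain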; details: S. cerevisiae rad50 strain growth inhibition, active compounds read high
Method in brief: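 Cells are treated with compound, grown, and their growth is then scored against vehicle-only cultures of the same repair-deficient yeast strain.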

[2] = NCI Yeast Anticancer Drug Screen. Data for the mec2-1 strain (AID 157); details: S. cerevisiae mec2-1 strain, active compounds read high
Method in brief: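 Yeast mec2-1 mutant treated with compound. Readout: growth inhibition vs vehicle controls.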

[3] = NCI Yeast Anticancer Drug Screen. Data for the sgs1 mgt1 strain (AID 161);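 note: 0% = growth of cultures given vehicle only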; details: S. cerevisiae sgs1 mgt1 strain, active compounds read high
Method in brief: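 Test agents were incubated with a DNA-repair-mutant yeast strain. Growth was then read and compared against vehicle-treated controls.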

[4] = NCI Yeast Anticancer Drug Screen. Data for the cln2 rad14 strain (AID 165);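 note: 0% = growth equal to vehicle treated cultures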; details: S. cerevisiae cln2 rad14 strain, active compounds read high
Method in brief: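 cln2 rad14 yeast strain; compound exposure; growth inhibition read vs vehicle controls.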

[5] = NCI Yeast Anticancer Drug Screen. Data for the bub3 strain (AID 167); details: S. cerevisiae bub3 mutant strain, active compounds read high
Method in brief: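 Part of a panel of yeast mutants defective in DNA damage repair or cell cycle regulation. Each strain is grown with compound, and inhibition is calculated relative to solvent-treated cultures.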

[6] = NCI Yeast Anticancer Drug Screen. Data for the mlh1 rad18 strain (AID 175); details: S. cerevisiae mlh1 rad18 strain growth inhibition, active compounds read high
Method in brief: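 Yeast w/ defined DNA-repair lesions; compound exposure; growth vs vehicle controls → % inhibition.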

[7] = at 5.0 µM (retest, dose inferred, filed as 0.5)
[8] = at 50.0 µM (retest, dose inferred, filed as 5.0)

SMILES	growth inhibition [1, 7]	growth inhibition [1, 8]	growth inhibition ([1]; at 50.0 µM)	growth inhibition [2, 7]	growth inhibition [2, 8]	growth inhibition ([2]; at 50.0 µM)	growth inhibition [3, 7]	growth inhibition [3, 8]	growth inhibition ([3]; at 50.0 µM)	growth inhibition [4, 7]	growth inhibition [4, 8]	growth inhibition ([4]; at 50.0 µM)	growth inhibition [5, 7]	growth inhibition [5, 8]	growth inhibition ([5]; at 50.0 µM)	growth inhibition [6, 7]	growth inhibition [6, 8]	growth inhibition ([6]; at 50.0 µM)
NN=C(CC(O)(C(F)(F)Cl)C(F)(F)Cl)CC(O)(C(F)(F)Cl)C(F)(F)Cl	32%	99% (active)	98.9% (active)	32%	99% (active)	99.2% (active)	26%	99% (active)	99.1% (active)	33%	100% (active)	99.3% (active)	6%	100% (active)	99% (active)	38%	99% (active)	98.8% (active)
CC(COC(=O)C(c1ccccc1)C1C=CCCC1)CN1CCCC1 (configuration not stated)	-1%	60%	70.4% (active)	18%	51%	46.8%	21%	61%	72.8% (active)	4%	34%	86.5% (active)	0%	36%	74.5% (active)	35%	74% (active)	90.3% (active)
C/C(=N/Nc1ccc([N+](=O)[O-])cc1[N+](=O)[O-])C(=O)O	11%	69%	95.3% (active)	2%	63%	59.8%	-1%	76% (active)	97.5% (active)	-1%	21%	13.2%	-1%	72% (active)	98.5% (active)	-2%	91% (active)	96.8% (active)
Cc1ccc(S(=O)(=O)C(=S)Sc2ccccc2)cc1	6%	82% (active)	45.5%	8%	89% (active)	39.5%	10%	88% (active)	80.6% (active)	6%	63%	33.7%	17%	90% (active)	36.5%	11%	92% (active)	79.8% (active)
O=C([O-])c1ccccc1[I+]c1ccc(C2CCCCC2)cc1	3%	45%	85.2% (active)	2%	67%	79.6% (active)	22%	50%	89.8% (active)	3%	47%	73.2% (active)	0%	45%	71.8% (active)	32%	85% (active)	89.9% (active)
O=C(N/N=C/c1ccccc1O)C1Cc2ccccc2C1C(Cl)Cl (configuration not stated)	51%	97% (active)	88% (active)	36%	98% (active)	91.3% (active)	47%	99% (active)	93% (active)	31%	95% (active)	89.5% (active)	45%	82% (active)	90.7% (active)	59%	98% (active)	90.8% (active)
CCCC(=O)Oc1ccc([N+](=O)[O-])cc1	4%	23%	28.4%	2%	13%	29%	-1%	8%	11.1%	2%	6%	34.9%	4%	12%	4.5%	4%	13%	13.1%
C/C(CCC1CCc2ccccc2C1)=N\NC(N)=O (configuration not stated)	-11%	-8%	32.2%	-4%	0%	12.3%	1%	5%	6.2%	-42%	-13%	-1.45%	0%	-2%	11.4%	-8%	-10%	-6.5%
O=[N+]([O-])c1c(C=Nc2ccccc2)oc(-c2c(O)ccc3ccccc23)c1-c1c(O)ccc2ccccc12	1%	2%	98.7% (active)	-13%	-11%	98.7% (active)	-7%	-4%	98.8% (active)	-30%	-26%	98.5% (active)	3%	3%	98.8% (active)	-2%	-1%	98.8% (active)
Cc1ccc2cc3ccccc3c(-c3ccccc3)c2c1	5%	-3%	10.6%	-13%	-29%	12.9%	6%	-61%	-9.35%	5%	-16%	37%	-11%	-12%	-1.15%	-2%	0%	-5.65%
CCCC(=O)OCc1cc(=O)n(C)c2c3c4c(cc12)c(C)cc(=O)n4CO3	86% (active)	99% (active)	25%	58%	100% (active)	-11.2%	79% (active)	100% (active)	22.8%	63%	99% (active)	13.6%	84% (active)	98% (active)	-11%	83% (active)	99% (active)	22.4%
FC(F)(F)c1cccc(N2CCN(c3c4c(nc5ccccc35)CCCCC4)CC2)c1	-4%	96% (active)	95.5% (active)	4%	99% (active)	97.7% (active)	11%	98% (active)	93.8% (active)	-14%	96% (active)	95.5% (active)	-4%	97% (active)	92% (active)	22%	98% (active)	95.7% (active)
Cc1cc(NCCCCCCCCCC[n+]2c(C)cc(N)c3ccccc32)c2ccccc2n1	71% (active)	99% (active)	89.8% (active)	94% (active)	99% (active)	92.2% (active)	97% (active)	99% (active)	91.5% (active)	95% (active)	99% (active)	90% (active)	96% (active)	99% (active)	90.9% (active)	95% (active)	99% (active)	90.6% (active)
COC(=O)N1C2C=CC(=O)C(C=C2)N1C(=O)OC (configuration not stated)	-3%	30%	33.9%	2%	38%	53.2%	0%	58%	47%	1%	23%	36.4%	-1%	34%	60.6%	18%	79% (active)	85% (active)
FC(F)(F)c1ccc(-c2ccc(OCCN3CCCC3)cc2)cc1	30%	50%	98.6% (active)	13%	50%	99.5% (active)	25%	88% (active)	99.4% (active)	28%	40%	99.1% (active)	26%	62%	99.4% (active)	29%	68%	99.3% (active)
CCc1cccc(CC)c1NC(=O)CS	-151%	93% (active)	98% (active)	-51%	94% (active)	97.7% (active)	-64%	90% (active)	61.7%	-72%	90% (active)	95.8% (active)	-85%	92% (active)	97.8% (active)	-132%	93% (active)	98% (active)
CCCC(=O)NCCNC(=O)CCC	-154%	-159%	4.35%	-48%	-54%	7.75%	-61%	-62%	1.75%	-50%	-62%	45.8%	-69%	-82%	-3.15%	-139%	-117%	10.1%
CC(=O)NNc1nc(C)c(C(=O)NNC(=O)C(=O)Nc2ccc(Cl)c([N+](=O)[O-])c2)s1	34%	34%	70.6% (active)	19%	19%	20.9%	32%	32%	69.2%	18%	18%	51.6%	19%	19%	55.9%	20%	20%	50.4%
Cc1ccc(S(=O)(=O)N/N=C/c2cc(I)cc([N+](=O)[O-])c2O)cc1	17%	91% (active)	89.3% (active)	13%	92% (active)	95.8% (active)	23%	93% (active)	97.7% (active)	9%	94% (active)	91.3% (active)	8%	97% (active)	88.8% (active)	21%	94% (active)	96.5% (active)
